Assay in all cases: DAPPL (digital affinity profiling via proximity ligation, sequencing); 10 mM Tris-HCl pH 7.5, 50 mM NaCl, 1 mM DTT, 4% glycerol, room temperature, 30 min; GST-TFs on glutathione beads, 16-mer random dsDNA library, 0.1% formaldehyde crosslink after washing; high values mean tight binding
In one assay the target is T1, FLI1 (Homo sapiens, UniProt Q01543 1-452).
T1 sequence: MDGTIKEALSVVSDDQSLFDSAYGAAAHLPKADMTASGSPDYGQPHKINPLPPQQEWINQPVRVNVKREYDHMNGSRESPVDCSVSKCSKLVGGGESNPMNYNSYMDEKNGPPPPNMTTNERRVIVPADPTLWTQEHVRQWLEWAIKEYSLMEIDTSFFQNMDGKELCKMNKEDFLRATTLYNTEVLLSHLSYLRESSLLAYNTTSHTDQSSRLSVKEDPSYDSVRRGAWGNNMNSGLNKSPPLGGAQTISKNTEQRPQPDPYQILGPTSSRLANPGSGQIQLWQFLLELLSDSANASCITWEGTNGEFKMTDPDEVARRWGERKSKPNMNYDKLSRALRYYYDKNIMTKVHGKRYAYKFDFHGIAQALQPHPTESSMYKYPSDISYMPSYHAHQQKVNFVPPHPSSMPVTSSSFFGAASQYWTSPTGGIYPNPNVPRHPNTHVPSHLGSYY
The note with it: protein: recombinant; tags: N-terminal GST; dsDNA, one strand shown. The gist of the method:
(§1)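 Beads coated with glutathione captured GST-fused human transcription factors that had been expressed in yeast, and the factors were then given DNA barcodes and pooled with a tag-only sample. The pools were incubated with 200 nmole of a random double-stranded 16-mer DNA library in Tris/NaCl/DTT/glycerol buffer for 30 min at room temperature, washed, crosslinked with 0.1% formaldehyde and proximity-ligated with BsaI/T4 ligase at 37 °C for 1 h. PCR amplification and Illumina NextSeq500 sequencing came last. Binding signal is each hexamer's read frequency for a factor divided by its frequency for the tag-only sample.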

A further assay addresses T2, ELK1 (Homo sapiens, UniProt P19419 1-428).
T2 sequence: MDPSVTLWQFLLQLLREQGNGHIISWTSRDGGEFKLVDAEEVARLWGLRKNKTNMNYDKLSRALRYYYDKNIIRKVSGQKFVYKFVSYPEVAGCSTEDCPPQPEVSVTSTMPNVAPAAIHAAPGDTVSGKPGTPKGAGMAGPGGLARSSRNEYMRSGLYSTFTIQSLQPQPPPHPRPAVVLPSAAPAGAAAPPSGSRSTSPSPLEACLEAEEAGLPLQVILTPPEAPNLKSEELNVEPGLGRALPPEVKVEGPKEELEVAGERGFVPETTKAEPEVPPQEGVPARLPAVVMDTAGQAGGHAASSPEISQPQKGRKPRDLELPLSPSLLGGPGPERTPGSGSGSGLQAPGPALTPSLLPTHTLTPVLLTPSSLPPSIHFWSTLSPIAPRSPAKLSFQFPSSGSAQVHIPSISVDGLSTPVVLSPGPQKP
The note with it: protein: recombinant; tags: N-terminal GST; dsDNA, one strand shown. The gist of the method:
as §1

For the next assay, the target named is T3, GABPA (Homo sapiens, UniProt Q06546 1-454).
T3 sequence: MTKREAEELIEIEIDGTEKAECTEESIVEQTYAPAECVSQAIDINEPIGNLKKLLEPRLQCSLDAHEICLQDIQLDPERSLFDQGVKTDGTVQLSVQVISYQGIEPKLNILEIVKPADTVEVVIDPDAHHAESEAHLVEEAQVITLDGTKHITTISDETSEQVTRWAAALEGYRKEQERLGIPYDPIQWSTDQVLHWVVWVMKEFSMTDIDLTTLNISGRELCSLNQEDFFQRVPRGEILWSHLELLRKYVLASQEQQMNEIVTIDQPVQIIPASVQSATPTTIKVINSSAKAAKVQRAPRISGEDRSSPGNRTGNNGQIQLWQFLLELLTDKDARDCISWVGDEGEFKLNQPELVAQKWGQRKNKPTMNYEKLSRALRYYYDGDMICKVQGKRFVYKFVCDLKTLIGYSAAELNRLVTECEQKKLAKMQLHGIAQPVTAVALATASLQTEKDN
Conditions: protein: recombinant; tags: N-terminal GST; dsDNA, one strand shown. In a few lines:
as §1

Another assay concerns the target T4, ERG (Homo sapiens, UniProt P11308 1-479).
T4 sequence: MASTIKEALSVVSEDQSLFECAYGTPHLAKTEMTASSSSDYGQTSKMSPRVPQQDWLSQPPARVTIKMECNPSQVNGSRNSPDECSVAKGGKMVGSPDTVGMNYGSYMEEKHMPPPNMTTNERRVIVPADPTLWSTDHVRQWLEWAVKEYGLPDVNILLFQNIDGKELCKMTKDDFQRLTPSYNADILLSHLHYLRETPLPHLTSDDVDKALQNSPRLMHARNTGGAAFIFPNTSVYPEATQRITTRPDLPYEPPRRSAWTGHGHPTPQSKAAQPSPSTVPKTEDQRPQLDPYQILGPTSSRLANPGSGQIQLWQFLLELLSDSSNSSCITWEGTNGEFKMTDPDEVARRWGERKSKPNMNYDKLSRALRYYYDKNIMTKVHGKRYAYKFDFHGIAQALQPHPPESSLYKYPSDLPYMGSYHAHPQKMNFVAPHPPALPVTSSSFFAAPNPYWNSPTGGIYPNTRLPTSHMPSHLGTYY
Conditions: protein: recombinant; tags: N-terminal GST; dsDNA, one strand shown. In a few lines:
as §1

A further assay concerns the target ELF1 (Homo sapiens, UniProt P32519 1-619). The note with it: protein: recombinant; tags: N-terminal GST; dsDNA, one strand shown. The gist of the method:
as §1

The target in the next assay is T5, EHF (Homo sapiens, UniProt Q9NZC4 1-300).
T5 sequence: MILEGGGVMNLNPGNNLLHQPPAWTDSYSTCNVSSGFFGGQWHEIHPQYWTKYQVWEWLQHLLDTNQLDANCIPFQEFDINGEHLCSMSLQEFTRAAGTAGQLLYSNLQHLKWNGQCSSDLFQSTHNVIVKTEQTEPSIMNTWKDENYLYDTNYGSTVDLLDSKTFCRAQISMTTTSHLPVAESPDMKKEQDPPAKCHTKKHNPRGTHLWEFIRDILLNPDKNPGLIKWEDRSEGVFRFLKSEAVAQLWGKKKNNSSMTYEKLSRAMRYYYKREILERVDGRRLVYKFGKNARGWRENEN
The note with it: protein: recombinant; tags: N-terminal GST; dsDNA, one strand shown. In a few lines:
as §1

A further assay has as its target SPI1 (Homo sapiens, UniProt P17947 1-270). Conditions: protein: recombinant; tags: N-terminal GST; dsDNA, one strand shown. The gist of the method: as §1
The target in another assay is SPIB (Homo sapiens, UniProt Q01892 1-262). The note with it: protein: recombinant; tags: N-terminal GST; dsDNA, one strand shown. The gist of the method: as §1
SPIB, sequence (Q01892 whole entry): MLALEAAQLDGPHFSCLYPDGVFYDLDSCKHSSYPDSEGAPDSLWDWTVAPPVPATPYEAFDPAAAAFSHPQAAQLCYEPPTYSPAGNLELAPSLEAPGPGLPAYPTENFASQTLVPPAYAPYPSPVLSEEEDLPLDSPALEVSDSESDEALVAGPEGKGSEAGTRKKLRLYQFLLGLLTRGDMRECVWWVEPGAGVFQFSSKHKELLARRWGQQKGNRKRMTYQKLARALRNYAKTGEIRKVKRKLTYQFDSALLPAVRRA
Another assay concerns the target T6, ELK3 (Homo sapiens, UniProt P41970 1-407).
T6 sequence: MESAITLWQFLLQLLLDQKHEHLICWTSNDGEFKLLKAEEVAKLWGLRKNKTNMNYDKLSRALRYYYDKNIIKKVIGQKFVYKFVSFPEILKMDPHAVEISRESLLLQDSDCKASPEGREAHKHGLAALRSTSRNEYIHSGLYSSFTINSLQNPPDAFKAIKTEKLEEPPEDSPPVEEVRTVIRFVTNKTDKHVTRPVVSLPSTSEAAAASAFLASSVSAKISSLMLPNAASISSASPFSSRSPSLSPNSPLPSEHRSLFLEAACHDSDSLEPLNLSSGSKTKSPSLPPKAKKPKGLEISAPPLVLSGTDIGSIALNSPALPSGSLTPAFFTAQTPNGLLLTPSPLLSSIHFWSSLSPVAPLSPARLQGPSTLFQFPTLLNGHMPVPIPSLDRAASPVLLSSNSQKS
The note with it: protein: recombinant; tags: N-terminal GST; dsDNA, one strand shown. In a few lines: as §1

A further assay addresses T7, FEV (Homo sapiens, UniProt Q99581 1-238).
T7 sequence: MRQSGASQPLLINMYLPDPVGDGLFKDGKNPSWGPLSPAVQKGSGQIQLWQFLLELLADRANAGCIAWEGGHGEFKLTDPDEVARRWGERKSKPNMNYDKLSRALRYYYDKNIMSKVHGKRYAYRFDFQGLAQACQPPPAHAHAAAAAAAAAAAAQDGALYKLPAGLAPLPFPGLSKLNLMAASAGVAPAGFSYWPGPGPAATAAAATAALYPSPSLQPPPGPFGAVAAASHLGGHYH
The note with it: protein: recombinant; tags: N-terminal GST; dsDNA, one strand shown. The gist of the method:
as §1

For the next assay, the target named is ETV5 (Homo sapiens, UniProt P41161 1-510). The note with it: protein: recombinant; tags: N-terminal GST; dsDNA, one strand shown. In a few lines:
as §1

A further assay deals with HSF1 (Homo sapiens, UniProt Q00613 1-529). The note with it: protein: recombinant; tags: N-terminal GST; chain copies: 3; dsDNA, one strand shown. In a few lines: as §1
HSF1, sequence (Q00613 whole entry): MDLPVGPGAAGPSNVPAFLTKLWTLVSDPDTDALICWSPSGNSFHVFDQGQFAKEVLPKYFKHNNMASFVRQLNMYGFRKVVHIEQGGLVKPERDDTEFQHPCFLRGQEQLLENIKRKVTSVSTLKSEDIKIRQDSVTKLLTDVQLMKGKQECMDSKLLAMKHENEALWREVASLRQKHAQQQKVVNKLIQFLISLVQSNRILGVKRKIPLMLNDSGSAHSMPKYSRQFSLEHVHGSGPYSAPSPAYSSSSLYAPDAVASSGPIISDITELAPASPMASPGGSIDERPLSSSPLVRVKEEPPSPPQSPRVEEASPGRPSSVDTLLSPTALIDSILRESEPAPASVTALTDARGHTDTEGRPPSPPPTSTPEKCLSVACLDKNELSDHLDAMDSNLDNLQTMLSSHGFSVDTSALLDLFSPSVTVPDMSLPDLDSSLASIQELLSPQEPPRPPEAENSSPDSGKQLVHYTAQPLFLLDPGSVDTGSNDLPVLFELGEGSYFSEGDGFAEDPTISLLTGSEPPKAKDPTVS
A further assay concerns the target T8, SPIC (Homo sapiens, UniProt Q8N5J4 1-248).
T8 sequence: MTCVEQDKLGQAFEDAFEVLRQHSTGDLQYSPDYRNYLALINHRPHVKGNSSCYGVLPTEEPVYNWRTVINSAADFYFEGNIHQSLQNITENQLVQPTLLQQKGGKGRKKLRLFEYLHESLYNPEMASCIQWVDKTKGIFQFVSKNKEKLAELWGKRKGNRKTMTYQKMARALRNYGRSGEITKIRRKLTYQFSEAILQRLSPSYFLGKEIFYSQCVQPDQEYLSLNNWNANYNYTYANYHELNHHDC
Conditions: protein: recombinant; tags: N-terminal GST; dsDNA, one strand shown. The gist of the method: as §1

The target of another assay is ELF4 (Homo sapiens, UniProt Q99607 1-663). The note with it: protein: recombinant; tags: N-terminal GST; dsDNA, one strand shown. In a few lines: as §1
ELF4, sequence (Q99607 whole entry): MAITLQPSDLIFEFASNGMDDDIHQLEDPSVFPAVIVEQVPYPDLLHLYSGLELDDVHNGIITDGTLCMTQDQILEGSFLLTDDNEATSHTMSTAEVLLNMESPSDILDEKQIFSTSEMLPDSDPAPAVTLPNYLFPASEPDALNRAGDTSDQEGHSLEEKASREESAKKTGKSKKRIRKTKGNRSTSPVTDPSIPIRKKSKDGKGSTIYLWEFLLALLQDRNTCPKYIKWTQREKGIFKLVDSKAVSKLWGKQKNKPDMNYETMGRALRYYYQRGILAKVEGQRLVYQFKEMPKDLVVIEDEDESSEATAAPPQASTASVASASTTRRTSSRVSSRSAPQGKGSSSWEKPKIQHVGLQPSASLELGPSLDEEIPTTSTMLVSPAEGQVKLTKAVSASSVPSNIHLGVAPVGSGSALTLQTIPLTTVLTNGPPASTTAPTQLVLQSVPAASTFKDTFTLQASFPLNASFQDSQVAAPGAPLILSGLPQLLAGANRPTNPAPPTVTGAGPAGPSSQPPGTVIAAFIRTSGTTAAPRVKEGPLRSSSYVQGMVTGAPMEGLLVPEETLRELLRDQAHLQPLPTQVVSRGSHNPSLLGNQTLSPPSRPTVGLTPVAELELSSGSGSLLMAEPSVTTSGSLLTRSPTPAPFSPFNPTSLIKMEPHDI
The next assay has as its target T9, ETV2 (Homo sapiens, UniProt O00321 1-342).
T9 sequence: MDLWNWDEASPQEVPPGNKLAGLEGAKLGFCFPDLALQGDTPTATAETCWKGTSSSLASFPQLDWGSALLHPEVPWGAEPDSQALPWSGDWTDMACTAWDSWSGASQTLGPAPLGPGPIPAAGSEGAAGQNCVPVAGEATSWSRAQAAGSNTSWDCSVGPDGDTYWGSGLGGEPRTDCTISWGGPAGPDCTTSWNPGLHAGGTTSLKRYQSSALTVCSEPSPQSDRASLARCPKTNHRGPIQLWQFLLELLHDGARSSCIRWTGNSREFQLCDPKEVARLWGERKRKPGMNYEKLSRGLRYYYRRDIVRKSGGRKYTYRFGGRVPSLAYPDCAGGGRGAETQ
Conditions: protein: recombinant; tags: N-terminal GST; dsDNA, one strand shown. In a few lines: as §1

In another assay the target is T10, ELF3 (Homo sapiens, UniProt P78545 1-371).
T10 sequence: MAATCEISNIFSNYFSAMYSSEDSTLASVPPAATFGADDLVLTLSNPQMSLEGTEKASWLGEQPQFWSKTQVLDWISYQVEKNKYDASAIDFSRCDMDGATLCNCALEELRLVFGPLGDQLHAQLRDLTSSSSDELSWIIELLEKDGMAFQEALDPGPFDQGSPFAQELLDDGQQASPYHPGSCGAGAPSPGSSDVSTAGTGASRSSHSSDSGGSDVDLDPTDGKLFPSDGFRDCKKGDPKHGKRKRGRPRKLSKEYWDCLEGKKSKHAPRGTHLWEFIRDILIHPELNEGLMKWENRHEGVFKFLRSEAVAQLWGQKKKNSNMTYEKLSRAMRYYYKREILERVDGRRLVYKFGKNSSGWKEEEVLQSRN
Conditions: protein: recombinant; tags: N-terminal GST; dsDNA, one strand shown. The gist of the method:
as §1

The target in the next assay is CRX (Homo sapiens, UniProt O43186 1-299). Conditions: protein: recombinant; tags: N-terminal GST; dsDNA, one strand shown. In a few lines: as §1
CRX, sequence (O43186 whole entry): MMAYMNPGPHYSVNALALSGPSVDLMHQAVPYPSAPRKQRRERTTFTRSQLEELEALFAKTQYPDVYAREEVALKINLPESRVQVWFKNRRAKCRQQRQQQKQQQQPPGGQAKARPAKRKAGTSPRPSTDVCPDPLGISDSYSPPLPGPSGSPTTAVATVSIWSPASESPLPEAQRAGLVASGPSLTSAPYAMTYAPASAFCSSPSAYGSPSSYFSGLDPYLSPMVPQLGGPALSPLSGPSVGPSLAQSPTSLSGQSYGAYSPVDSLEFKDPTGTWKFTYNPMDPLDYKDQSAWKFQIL

ETV5, sequence (P41161 whole entry): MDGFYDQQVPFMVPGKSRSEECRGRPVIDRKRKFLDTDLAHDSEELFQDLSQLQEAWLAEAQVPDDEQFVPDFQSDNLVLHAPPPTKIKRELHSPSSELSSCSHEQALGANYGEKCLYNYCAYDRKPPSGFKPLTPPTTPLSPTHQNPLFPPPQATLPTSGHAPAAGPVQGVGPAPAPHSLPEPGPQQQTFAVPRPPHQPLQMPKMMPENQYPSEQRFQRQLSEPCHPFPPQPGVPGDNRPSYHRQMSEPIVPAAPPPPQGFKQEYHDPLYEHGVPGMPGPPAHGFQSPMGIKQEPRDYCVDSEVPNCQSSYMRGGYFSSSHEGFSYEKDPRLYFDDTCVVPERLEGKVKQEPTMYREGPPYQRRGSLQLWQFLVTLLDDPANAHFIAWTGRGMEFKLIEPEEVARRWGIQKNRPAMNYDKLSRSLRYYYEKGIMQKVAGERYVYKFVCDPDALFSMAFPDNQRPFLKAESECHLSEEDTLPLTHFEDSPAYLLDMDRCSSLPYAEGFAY
ELF1, sequence (P32519 whole entry): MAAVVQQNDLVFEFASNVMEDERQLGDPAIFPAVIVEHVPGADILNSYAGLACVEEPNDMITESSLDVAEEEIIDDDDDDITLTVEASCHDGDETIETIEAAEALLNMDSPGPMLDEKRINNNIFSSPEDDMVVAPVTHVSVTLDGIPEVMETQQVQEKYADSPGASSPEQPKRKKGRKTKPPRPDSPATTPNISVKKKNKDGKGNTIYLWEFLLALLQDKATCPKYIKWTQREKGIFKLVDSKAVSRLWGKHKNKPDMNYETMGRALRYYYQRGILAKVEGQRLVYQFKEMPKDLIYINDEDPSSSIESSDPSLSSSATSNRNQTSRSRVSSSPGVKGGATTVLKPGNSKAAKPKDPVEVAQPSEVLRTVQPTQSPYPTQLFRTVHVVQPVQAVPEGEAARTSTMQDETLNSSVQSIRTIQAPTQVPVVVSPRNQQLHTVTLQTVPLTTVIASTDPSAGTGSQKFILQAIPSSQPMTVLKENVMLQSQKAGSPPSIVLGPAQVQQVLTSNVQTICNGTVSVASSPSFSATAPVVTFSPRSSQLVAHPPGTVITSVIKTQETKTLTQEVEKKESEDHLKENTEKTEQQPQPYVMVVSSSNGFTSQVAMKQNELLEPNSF

For CTTACG, the binding signal with FLI1 was 1.16 fold enrichment (6-mer frequency, TF over GST control); in the assay with ELK1, 1.15 fold enrichment (6-mer frequency, TF over GST control); with GABPA it was 1.11 fold enrichment (6-mer frequency, TF over GST control); with ERG it was 1.02 fold enrichment (6-mer frequency, TF over GST control); with ELF1, 1.1 fold enrichment (6-mer frequency, TF over GST control); with EHF it was 1.07 fold enrichment (6-mer frequency, TF over GST control). Also, the binding signal was 1.09 fold enrichment (6-mer frequency, TF over GST control) with SPI1; 1.06 fold enrichment (6-mer frequency, TF over GST control) with SPIB; 1.07 fold enrichment (6-mer frequency, TF over GST control) with ELK3; 1.06 fold enrichment (6-mer frequency, TF over GST control) with FEV; 1.12 fold enrichment (6-mer frequency, TF over GST control) with ETV5; 1.14 fold enrichment (6-mer frequency, TF over GST control) with HSF1. In addition, the binding signal with SPIC is 1.02 fold enrichment (6-mer frequency, TF over GST control); in the assay with ELF4 it was 1.14 fold enrichment (6-mer frequency, TF over GST control); with ETV2, 1.1 fold enrichment (6-mer frequency, TF over GST control); with ELF3, 1.11 fold enrichment (6-mer frequency, TF over GST control); with CRX it was 1.5 fold enrichment (6-mer frequency, TF over GST control).

(Values after paper PMC7862700, “An all-to-all approach to the identification of sequence-specific readers for epigenetic DNA modifications on cytosine”.)
